According to PubChem BioAssay AID2073 (Sanford-Burnham Center for Chemical Genomics, 2009):
The whole screen tested about 290,000 compounds, of which about 570 (0.2%) were called active. Roughly 1% stayed inconclusive and do not appear here. No stated cut-off is given here; in the data, active means inhibition mostly above about 51% (no sharp cut-off); inconclusive means no clear call, values can overlap the other calls; inactive means mostly below about 53%. The entries come from a sample that favours actives as a whole.

Molecular target: Voltage-dependent N-type calcium channel subunit alpha-1B (Homo sapiens) (UniProt Q00975)
Sequence (Q00975 whole entry, looked up): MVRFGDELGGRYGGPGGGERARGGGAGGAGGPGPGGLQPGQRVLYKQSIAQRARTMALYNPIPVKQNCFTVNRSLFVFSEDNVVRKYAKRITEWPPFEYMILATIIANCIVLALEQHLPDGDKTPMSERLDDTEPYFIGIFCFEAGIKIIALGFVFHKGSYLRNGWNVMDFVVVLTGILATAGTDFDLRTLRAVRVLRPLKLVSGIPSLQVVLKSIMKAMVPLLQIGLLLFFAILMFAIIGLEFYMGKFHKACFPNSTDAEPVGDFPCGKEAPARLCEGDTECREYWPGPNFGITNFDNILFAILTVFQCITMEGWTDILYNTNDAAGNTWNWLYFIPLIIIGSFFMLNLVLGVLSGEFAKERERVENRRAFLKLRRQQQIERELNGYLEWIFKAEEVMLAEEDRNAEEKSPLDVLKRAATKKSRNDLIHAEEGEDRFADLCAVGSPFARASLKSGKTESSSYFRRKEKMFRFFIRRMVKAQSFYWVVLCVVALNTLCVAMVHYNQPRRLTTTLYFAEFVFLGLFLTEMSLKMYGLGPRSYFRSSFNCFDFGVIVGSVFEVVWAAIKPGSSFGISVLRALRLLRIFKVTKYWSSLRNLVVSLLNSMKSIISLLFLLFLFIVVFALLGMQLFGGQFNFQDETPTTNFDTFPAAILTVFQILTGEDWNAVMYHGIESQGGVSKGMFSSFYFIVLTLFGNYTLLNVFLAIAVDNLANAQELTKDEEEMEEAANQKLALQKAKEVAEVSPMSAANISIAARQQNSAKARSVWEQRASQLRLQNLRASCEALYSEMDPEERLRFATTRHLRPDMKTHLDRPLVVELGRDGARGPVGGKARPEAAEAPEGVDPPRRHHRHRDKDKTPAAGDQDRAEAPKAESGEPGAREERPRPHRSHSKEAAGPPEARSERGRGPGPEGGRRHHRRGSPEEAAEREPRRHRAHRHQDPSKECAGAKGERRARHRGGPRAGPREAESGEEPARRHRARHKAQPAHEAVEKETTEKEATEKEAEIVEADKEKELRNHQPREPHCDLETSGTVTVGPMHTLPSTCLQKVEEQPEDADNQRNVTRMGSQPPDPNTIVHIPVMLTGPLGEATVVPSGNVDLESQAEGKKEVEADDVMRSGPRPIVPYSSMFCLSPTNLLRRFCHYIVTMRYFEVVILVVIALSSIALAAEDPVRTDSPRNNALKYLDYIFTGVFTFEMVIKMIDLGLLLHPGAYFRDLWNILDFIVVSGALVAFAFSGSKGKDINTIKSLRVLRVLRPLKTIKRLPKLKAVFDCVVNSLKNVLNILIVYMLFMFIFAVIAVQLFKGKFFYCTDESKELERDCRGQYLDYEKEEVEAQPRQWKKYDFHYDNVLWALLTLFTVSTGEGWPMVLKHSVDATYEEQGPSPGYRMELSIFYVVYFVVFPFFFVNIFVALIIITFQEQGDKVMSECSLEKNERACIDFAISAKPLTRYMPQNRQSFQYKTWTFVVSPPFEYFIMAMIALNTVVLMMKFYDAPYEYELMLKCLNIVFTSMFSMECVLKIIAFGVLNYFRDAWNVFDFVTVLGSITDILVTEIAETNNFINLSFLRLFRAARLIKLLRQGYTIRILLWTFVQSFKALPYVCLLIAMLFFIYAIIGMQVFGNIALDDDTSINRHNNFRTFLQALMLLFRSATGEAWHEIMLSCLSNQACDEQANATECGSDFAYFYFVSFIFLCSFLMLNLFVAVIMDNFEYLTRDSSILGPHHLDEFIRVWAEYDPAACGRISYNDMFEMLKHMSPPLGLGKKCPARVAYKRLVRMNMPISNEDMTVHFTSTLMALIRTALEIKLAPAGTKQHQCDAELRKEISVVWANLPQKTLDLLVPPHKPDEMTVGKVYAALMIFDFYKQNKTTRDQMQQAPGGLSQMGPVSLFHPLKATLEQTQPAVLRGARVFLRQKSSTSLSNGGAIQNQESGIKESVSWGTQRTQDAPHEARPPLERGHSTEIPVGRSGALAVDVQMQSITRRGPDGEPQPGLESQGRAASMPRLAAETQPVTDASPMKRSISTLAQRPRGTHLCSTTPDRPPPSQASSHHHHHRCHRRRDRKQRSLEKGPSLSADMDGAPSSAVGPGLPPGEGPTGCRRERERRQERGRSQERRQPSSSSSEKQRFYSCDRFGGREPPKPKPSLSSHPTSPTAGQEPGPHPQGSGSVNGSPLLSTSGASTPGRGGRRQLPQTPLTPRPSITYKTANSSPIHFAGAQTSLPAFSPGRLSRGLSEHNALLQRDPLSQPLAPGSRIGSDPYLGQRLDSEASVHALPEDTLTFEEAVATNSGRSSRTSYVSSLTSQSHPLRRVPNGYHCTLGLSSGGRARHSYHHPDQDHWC
Assay: inhibitors of Mint1-CaV2.2 protein interaction, biochemical, HTRF (AID 2073)
Conditions: at 20 µM, stronger effect = higher value
[1] = measured here: average of repeat tests

Structure (SMILES)	inhibition	inhibition [1]
Cn1c(=O)c(C(=O)COC(=O)c2cc(-c3ccccc3)nc3ccccc23)c(N)n(Cc2ccccc2)c1=O	26.2% (inactive)	–
Cc1ccc([N+](=O)[O-])cc1N	0% (inactive)	–
CCc1ccc2nc(NC(=O)c3ccc(N4C(=O)CCC4=O)cc3)sc2c1	32.1% (inactive)	–
COCC(=O)N(Cc1nc2sc(C)c(C)c2c(=O)[nH]1)C1CCCCC1	4.2% (inactive)	–
CC(=O)c1sc(NC(=O)CCN2C(=O)c3ccccc3C2=O)nc1C	14.5% (inactive)	–
COc1ccccc1CN(C)C(=O)c1cnc(C)cn1	5.7% (inactive)	–
CCC(C(=O)N1CCOCC1)n1nc(C)c2sc3ccccc3c2c1=O (centres undefined)	12.1% (inactive)	–
COCCn1c(SCC(=O)Nc2ccc(F)cc2)nc2ccccc2c1=O	6.9% (inactive)	–
Cc1cc(-c2csc(NC(=O)c3ccc(C#N)cc3)n2)c(C)n1Cc1ccco1	74% (active)	–
COc1ccc(C2(C)NC(=O)N(CC(=O)Nc3ccc(S(=O)(=O)N4CCCC4)cc3)C2=O)cc1 (centres undefined)	4.9% (inactive)	–
CCCCc1ccc(-c2csc(/C(C#N)=C/c3ccc(C)o3)n2)cc1	16.8% (inactive)	–
O=C(c1ccc2nc(-c3ccco3)c(-c3ccco3)nc2c1)N1CCN(c2ccccc2)CC1	47.9% (inactive)	–
Fc1ccccc1N1CCN(C2CCCN(Cc3ccccc3C(F)(F)F)C2)CC1 (centres undefined)	-0.4% (inactive)	–
CC(C)n1c(=S)[nH]c2c1c(=O)[nH]c(=O)n2C	-95.1% (inactive)	–
COc1ccc(S(=O)(=O)N(C)C2CCS(=O)(=O)C2)cc1OC (centres undefined)	4.6% (inactive)	–
O=C(O)c1cccc(-c2ccc(/C=c3/sc4nc5ccccc5n4c3=O)o2)c1	26.7% (inactive)	–
O=C(/C=C/c1ccccc1)N1CCN(S(=O)(=O)c2ccc(F)cc2)CC1	-4.1% (inactive)	–
Cc1ccsc1/C=C/C1=Cc2c(sc(NC(=O)CSc3n[nH]c(N)n3)c2C#N)C(C)(C)C1	20.6% (inactive)	–
Cc1nn(Cc2noc(C(=O)NCCc3ccccn3)n2)c(C)c1Br	7.3% (inactive)	–
CC(C)(C)c1ccc(C(=O)N/N=C/c2ccc(OCCCF)cc2)cc1	21.6% (inactive)	–
COc1ccc2c(C(=O)CN3CCSCC3)c[nH]c2c1	25.2% (inactive)	–
O=S(=O)(Nc1ccncc1)c1cc(Cl)c(Cl)cc1Cl	12.2% (inactive)	–
CC(=O)Nc1ccc(C(=O)Nc2ccc(S(=O)(=O)N3CCOCC3)cc2)cc1	-1.1% (inactive)	–

Structure (SMILES)	inhibition	inhibition [1]
COc1ccc(N/C(=N/c2nc(C)cc(C)n2)NC(=O)c2ccccc2)cc1	8.5% (inactive)	–
CCc1cccc(C)c1NC(=O)CSc1nc2ccc(N3C(=O)c4ccccc4C3=O)cc2s1	17.8% (inactive)	–
N#Cc1cnc(NOCc2ccc(Cl)cc2)nc1	9.4% (inactive)	–
COCCCN1C(=O)C(=O)/C(=C(/O)c2ccc(S(=O)(=O)N3CCCCC3)cc2)C1c1ccc(O)cc1 (centres undefined)	2% (inactive)	–
O=c1[nH]cnc(O)c1N=Nc1ccccc1	-0.9% (inactive)	–
Cc1ccc(NC2SC(=O)N(CC(=O)O)C2=O)cc1 (centres undefined)	-7.4% (inactive)	–
Cc1ccc(S(=O)(=O)N(C)CC(=O)OCC(=O)N2CCCC2=O)cc1	-12.9% (inactive)	–
COc1ccc(NC(=O)Nc2nnc(-c3ccncc3)s2)cc1	3.4% (inactive)	–
CN(C)S(=O)(=O)c1cccc(NC(=S)Nc2cccc3cnccc23)c1	51.6% (active)	–
O=C(Nc1ccc2oc(-c3ccccc3F)nc2c1)c1ncn[nH]1	2.6% (inactive)	–
CC1CCCN(C(=O)c2ccc3c(c2NCCO)C(=O)c2ccccc2C3=O)C1 (centres undefined)	-10.5% (inactive)	–
COc1ccc(-c2cc(-c3ccccc3)nc(=O)[nH]2)cc1	0.5% (inactive)	–
O=C(/C=C/c1ccco1)Nc1nc(-c2ccccn2)cs1	54.1% (active)	–
CCOC(=O)C1CCCN(C(=O)CC(C)c2ccccc2)C1 (centres undefined)	-3.1% (inactive)	–
O=c1cc(O)c2sc(Nc3cccc(C(F)(F)F)c3)nc2[nH]1	66.6% (active)	–
COc1ccc(N2C(=O)N(Cc3cccc(F)c3)c3ccccc3S2(=O)=O)cc1	55.6% (active)	–
Cc1cc2ccccn2c1C(=O)c1ccc(N/N=C/c2ccc(C(=O)O)cc2)c([N+](=O)[O-])c1	69.4% (active)	–
O=c1cc2c(=O)oc3cc(O)c(O)oc3c2c(O)c1O	70% (active)	–
CC(C)(C)SCCNC(=O)CN1C(=O)c2cccc3cccc1c23	35.7% (inactive)	–
N=C1S/C(=C\c2ccc(-c3ccccc3C(=O)O)o2)C(=O)N1c1ccc2c(c1)OCO2	17.7% (inactive)	–
O=C(NCC1CCCO1)/C(=C/c1ccccc1)NC(=O)c1ccccc1 (centres undefined)	-11.4% (inactive)	–
CCc1ccc(C2CC(=O)N3CN(c4ccccc4)CSC3=C2C#N)cc1 (centres undefined)	88% (inactive)	42.4%
Clc1ccccc1-c1nnc2sc(-c3ccc(Br)o3)nn12	-3.6% (inactive)	–

Structure (SMILES)	inhibition	inhibition [1]
O=C(COC(=O)/C=C/c1ccco1)NCc1ccco1	53.7% (active)	–
COCCn1c(C)cc(C(=O)COc2cccnc2[N+](=O)[O-])c1C	-4% (inactive)	–
Cc1cc(C)c2c(c1)NC(c1cc3c(cc1Br)OCO3)C1CC=CC21 (centres undefined)	12.6% (inactive)	–
O=S1(=O)CCC(n2nccc2-c2ccccc2)C1 (centres undefined)	-2.9% (inactive)	–
O=C(Nc1ccc2c(c1)nc1n2CCN(C2CCCCC2)C1)NC1CCCCC1	11.3% (inactive)	–
Cn1c(N)c(C(=O)COC(=O)c2cc(-c3ccco3)nc3ccccc23)c(=O)n(Cc2ccccc2)c1=O	58.1% (active)	–
CC(C)CNC(=O)CSc1nc(-c2cccs2)cc(C(F)(F)F)n1	16.7% (inactive)	–
N#Cc1c(N)sc2c1CCN(CCc1ccccc1)C2	3.3% (inactive)	–
CC(/C=N/NC(=O)c1cc(-c2ccncc2)nc2ccccc12)=C\c1ccco1	43.6% (inactive)	–
OCCN(CCO)c1ncnc2c1sc1nc(N3CCOCC3)c3c(c12)CCCC3	16.9% (inactive)	–
O=C1c2ccccc2C(=O)N1OCc1c(F)cccc1Cl	16.6% (inactive)	–
Cc1ccc(/C=C(\CCC(=O)O)c2nc3ccccc3s2)cc1[N+](=O)[O-]	7% (inactive)	–
CC(=O)NNC(=O)c1sc(=S)n2c1[nH]c(=O)c1sccc12	46.1% (inactive)	–
CC(C)Oc1ccc(/C=C/C(=O)NCC2COc3ccccc3O2)cc1 (centres undefined)	-5% (inactive)	–
CCOc1cc(C2CC(=O)NC(SCC)=C2C#N)ccc1O (centres undefined)	5.2% (inactive)	–
COc1cccc(/C=C(/CC(=O)Nc2ccc(N3CCOCC3)cc2)c2nc3ccccc3s2)c1	59.9% (active)	–
N=C1S/C(=C\c2ccco2)C(=O)N1c1nccs1	50% (active)	–
Cc1cc(-c2ccc(S(=O)(=O)N(C)Cc3ccccc3)cc2)on1	9% (inactive)	–
CCCCNc1nc2ccccc2nc1Cl	4.6% (inactive)	–
CCCCc1cc(=O)oc2cc(OCC(=O)N3CCC(C(N)=O)CC3)ccc12	8.7% (inactive)	–
COc1cc(C2Nc3cccc4cccc(c34)N2)cc(OC)c1OC(C)=O	77.3% (active)	–
COc1ccc(C(=O)/C=C/C(=O)N(CC(=O)NC2CCCCC2)Cc2ccccc2)c(O)c1	64.1% (active)	–
CC1Oc2ccccc2N(CC(=O)N2CCc3ccccc32)C1=O (centres undefined)	-10.9% (inactive)	–

Structure (SMILES)	inhibition	inhibition [1]
CCn1cc(C(=O)O)c(=O)c2cc(F)c(N/N=C/c3ccccc3[N+](=O)[O-])cc21	58.8% (active)	–
O=[N+]([O-])c1ccc(/C=N\NS(=O)(=O)c2ccc(F)cc2)o1	-7% (inactive)	–
COc1ccc(OC)c(Nc2nc(=O)c3cccnc3s2)c1	81.8% (active)	–
Nc1ccccc1N=c1ssnc1Cl	4.1% (inactive)	–
CC(=O)N1CCN(C(=O)c2ccc3c(c2)OCCO3)CC1	16.6% (inactive)	–
Cc1ccc(C)c(S(=O)(=O)NCc2ccc(C(=O)N3CCOCC3)cc2)c1	-3.9% (inactive)	–
Cc1nc2c(c(=O)n1Cc1ccccc1Cl)c1nc3ccccc3nc1n2Cc1ccco1	38.1% (inactive)	–
NC(=O)CCC(NS(=O)(=O)c1ccc(Cl)cc1)C(=O)NCc1ccccc1 (centres undefined)	-16.2% (inactive)	–
C=CCn1c(SCC(=O)NCC2CCCO2)nc2scc(-c3ccco3)c2c1=O (centres undefined)	33% (inactive)	–
Cc1c(CCO)c(=O)n2c([nH]c3ccccc32)c1C#N	-2.7% (inactive)	–
O=C(Nc1nc(-c2cccnc2)cs1)c1ccc([N+](=O)[O-])cc1	19% (inactive)	–
Nc1nc2c(s1)CCc1ccccc1-2	-30.6% (inactive)	–
COc1ccccc1N=Cc1c(C)c(C#N)c2[nH]c3ccccc3n2c1=O	71.7% (active)	–
COc1cccc(/C=C(\CC(=O)O)c2nc3ccccc3s2)c1	-2.6% (inactive)	–
NC(=S)n1[nH]c(-c2ccc([N+](=O)[O-])cc2)c(N=Nc2cccc(Cl)c2)c1=O	64.1% (inactive)	12.7%
COc1cccc2nc3cc(C)c(C)cc3nc12	23.4% (inactive)	–
N/C(Cc1ccc(Cl)cc1Cl)=N\OC(=O)c1ccc(Br)o1	7.7% (inactive)	–
O=C(N/N=C/c1ccc([N+](=O)[O-])cc1)c1cc(C2CC2)[nH]n1	-0.6% (inactive)	–
CC(NC(=O)c1cc(Br)ccc1Br)c1ccccc1 (centres undefined)	15.9% (inactive)	–
N=C1S/C(=C\c2ccc(-c3cccc(Cl)c3)o2)C(=O)N1c1nccs1	35.6% (inactive)	–
CCOc1ccc(/C=N/NC(=O)CSc2n[nH]c(=O)[nH]c2=O)cc1OC	-0.5% (inactive)	–
COc1ccc(N=C2NC(=O)/C(=C/c3ccco3)S2)cc1	-14.1% (inactive)	–
CSc1cccc(NC(=O)C2CCN(C(=O)c3ccccc3C)CC2)c1	3.1% (inactive)	–
